Inconclusive results are not listed. Calls of active or inactive are those of the source. Unless noted, calls follow the shape of the dose curve; as a rule, active = well fitted curve in the direction sought with a large enough effect; inconclusive = small, poorly fitted or top-dose-only effect, or another doubt; inactive = no such curve, though single readings can be large; an effect the other way counts as inactive or inconclusive.
What was measured:
[1] = HPAF-II 18hr Apoptosis Induction qHTS against the NCATS CANVASS Library (AID 1347360)
In short: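 Luminescent DEVD-substrate signal, proportional to caspase activity, is measured in HPAF-II cells after 18-hour treatment across a concentration series; doxorubicin serves as control.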

[2] = HEK293 12hr Apoptosis Induction qHTS against the NCATS CANVASS Library (AID 1347361)
In short: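 Luminescent caspase-3/7 signal, proportional to enzyme activity, was recorded from HEK293 cultures in DMEM + 10% FBS treated for 12 hours with titrated natural products (11 points). Doxorubicin (0.1nM - 4uM) served as control.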

[3] = test system: NAD(P)H diaphorase (Clostridium kluyveri); assay: Diaphorse counterscreen qHTS: Assay Interference Panel against the NCATS CANVASS Library (AID 1347362)
In short: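 Clostridium kluyveri diaphorase in PBS + 0.01% Tween-20 preincubated 15 min with compounds. Resazurin and NADH then added for 5 min at room temperature in the dark; resorufin fluorescence read (ex 525, em 598).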

[4] = molecular target: Luciferin 4-monooxygenase (Photinus pyralis) (UniProt P08659); assay: Firefly luciferase counterscreen qHTS: Assay Interference Panel against the NCATS CANVASS Library (AID 1347363)
Sequence of Luciferin 4-monooxygenase (Photinus pyralis) (P08659 whole entry, looked up): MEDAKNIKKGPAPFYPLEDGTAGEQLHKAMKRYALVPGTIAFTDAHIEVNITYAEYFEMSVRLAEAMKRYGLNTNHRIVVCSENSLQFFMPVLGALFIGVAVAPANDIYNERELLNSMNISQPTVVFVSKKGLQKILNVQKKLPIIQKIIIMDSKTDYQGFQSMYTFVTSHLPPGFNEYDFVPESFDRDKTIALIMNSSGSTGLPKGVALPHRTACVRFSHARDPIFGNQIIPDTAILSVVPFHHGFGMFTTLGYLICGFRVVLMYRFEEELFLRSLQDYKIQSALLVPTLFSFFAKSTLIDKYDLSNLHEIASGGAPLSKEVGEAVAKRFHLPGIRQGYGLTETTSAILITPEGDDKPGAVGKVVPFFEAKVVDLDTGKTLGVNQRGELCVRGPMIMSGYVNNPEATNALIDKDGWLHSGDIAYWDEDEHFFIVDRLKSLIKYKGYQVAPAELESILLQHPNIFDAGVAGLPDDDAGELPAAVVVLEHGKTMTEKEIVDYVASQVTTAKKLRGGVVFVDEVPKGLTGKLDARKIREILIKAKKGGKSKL
In short: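 Purified P. pyralis luciferase (0.04 ug/mL, 4x reagent) added to Tris-acetate buffer with 0.013 mM D-luciferin, 0.013 mM ATP and 13.3 mM Mg-acetate; compounds preincubated 15 min, then luminescence read after 5 min, RT.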

[5] = KB-8-5-11 Cancer Cell Toxicity qHTS against the NCATS CANVASS Library (AID 1347364)
In short: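 Plate 500 KB-8-5-11 cells per well in DMEM + 10% FBS, add compounds by pin transfer, incubate 72 hr at 37C. Add CellTiter-Glo, wait 10 minutes at room temperature, read luminescence.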

[6] = KB-3-1 Cancer Cell Toxicity qHTS against the NCATS CANVASS Library (AID 1347366)
In short: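 Cytotoxicity toward KB-3-1 cells (500/well, DMEM + 10% FBS) was scored by CellTiter-Glo luminescence following 72 hr exposure at 37C, with bortezomib titrated as control.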

[7] = qHTS for ATAD5 Agonist screened against the NCATS CANVASS Library (AID 1347367)
In short: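 Genotoxicity was scored as increased ATAD5-luciferase luminescence in HEK293T after 16hr of exposure, with cell viability measured by fluorescence beforehand in the same well.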

[8] = MCF7 Cancer Cell Toxicity qHTS against the NCATS CANVASS Library (AID 1347369)
In short: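 This 72 hr qHTS scored MCF7 viability by CellTiterGlo luminescence, with 500 cells/well; bortezomib titration ran as control.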

[9] = qHTS for ATAD5 Antagonist screened against the NCATS CANVASS Library (AID 1347370)
In short: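 HEK293T cells with stably integrated ATAD5-luciferase reporter, 2000/well, 5 h attachment; compounds plus 10 µM 5-fluorouridine, 16 h at 37 °C. Luciferase luminescence read, with CellTiter-Fluor viability read first.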

[10] = J3T Cancer Cell Toxicity qHTS against the NCATS CANVASS Library (AID 1347371)
In short: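 Cells plated at 500 per well, compounds pin-transferred, plates incubated 72 hr at 37C, then CellTiterGlo added and luminescence read to measure ATP content.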

[11] = molecular target: Nuclear receptor subfamily 1 group I member 3 (Homo sapiens) (UniProt Q14994); assay: qHTS for Constitutive Androstane Receptor (CAR) Antagonist screened against the NCATS CANVASS Library (AID 1347372)
Sequence of Nuclear receptor subfamily 1 group I member 3 (Homo sapiens) (Q14994 whole entry, looked up): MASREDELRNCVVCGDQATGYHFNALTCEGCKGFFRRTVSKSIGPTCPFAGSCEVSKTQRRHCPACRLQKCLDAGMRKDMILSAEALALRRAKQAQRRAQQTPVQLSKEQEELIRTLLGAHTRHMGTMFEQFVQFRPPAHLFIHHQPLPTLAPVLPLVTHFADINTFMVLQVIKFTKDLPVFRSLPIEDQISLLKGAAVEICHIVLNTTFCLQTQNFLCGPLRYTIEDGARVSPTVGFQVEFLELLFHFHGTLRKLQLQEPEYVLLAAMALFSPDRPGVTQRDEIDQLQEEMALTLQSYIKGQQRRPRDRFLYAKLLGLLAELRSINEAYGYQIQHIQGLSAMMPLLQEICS
In short: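 HepG2 cells stably carrying hCAR and CYP2B6-2.2kb luciferase reporter, 2500 cells/well, compound with 50 nM CITCO agonist for 24hr at 37C. ONE-Glo luminescence measured CAR activity; CellTiter-Fluor read viability.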

[12] = molecular target: Nuclear receptor subfamily 1 group I member 3 (Homo sapiens) (UniProt Q14994); assay: qHTS for Constitutive Androstane Receptor (CAR) Agonist screened against the NCATS CANVASS Library (AID 1347373)
In short: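 HepG2-hCAR-CYP2B6 cells, 2500/well, attached 4hr; cpd + PK11195 1.5uM final; 24hr 37C 5% CO2. CellTiter-Fluor viability read, then ONE-Glo luminescence for CAR activation.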

[13] = qHTS for Hypoxia signaling pathway (HIF-1) antagonists against the NCATS CANVASS Library (AID 1347374)
In short: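 HRE-bla ME-180 cells in medium with 0.5% dialyzed FBS received compounds (11-point series) plus CoCl2 (60 uM addition stock) for 17 hrs at 37C. Beta-lactamase activity read with CCF4 (405 nm ex, 460/530 nm em); CellTiter-Glo viability measured in same wells.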

[14] = qHTS for Hypoxia signaling pathway (HIF-1) agonists against the NCATS CANVASS Library (AID 1347375)
In short: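 ME-180 HRE-bla reporter cells; 2,000/well, 0.5% dialyzed FBS; cpd added after 5 h, 17 h 37C/5% CO2; CCF4-AM 2 h RT; FRET 460/530 nm; CellTiter-Glo viability same wells, 30 min.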

[15] = 10-beta competent E. coli microbial cell viability qHTS against the NCATS CANVASS Library (AID 1347376)
In short: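 E. coli 10-beta, 0.2 OD; cpds 11-pt; o/n 37C, 5% CO2; BacTiter-Glo 20 min RT; luminescence (ATP) = viable cells. Daunomycin ctrl.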

[16] = DH5-alpha competent E. coli microbial cell viability qHTS against the NCATS CANVASS Library (AID 1347377); conditions: outcome: at 46.1 µM (top of the series)
In short: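 qHTS, 11-pt; E. coli DH5-alpha, 0.2 OD; o/n 37C/5% CO2; BacTiter-Glo, 20 min RT; luminescence.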

[17] = Inflammasome Signaling qHTS Counterscreen: IL-1-beta AlphaLISA counterscreen against the NCATS CANVASS Library (AID 1347381)
In short: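 Cell-free interference check: compounds added to medium spiked with 4 pg purified IL-1β. Anti-IL-1β acceptor beads (6 ug/mL) with 0.6 nM biotinylated antibody added for 1 h at RT, then streptavidin donor beads (24 ug/mL) for 30 min in the dark. AlphaLISA read at 680/615 nm.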

[18] = qHTS for Activators of p53 Stress Response Pathway screened against the NCATS CANVASS Library (AID 1347388)
In short: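 p53RE-bla HCT-116 cells (4000/well) were pre-incubated for 5 h, then treated with compound (11 points) for 16 h at 37C. After 2 h with CCF4, the 460/530 nm ratio gave reporter activation; CellTiter-Glo measured viability.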

[19] = qHTS assay for small molecule disruptors of mitochondrial membrane potential screened against the NCATS CANVASS Library (AID 1347389)
In short: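 HepG2, 2,000 cells/well, attached overnight; compound 1 hr, 37C, 5% CO2; Mito-MPS dye 30 min, 37C; fluorescence 535 nm (monomer) and 590 nm (aggregate); decreased 590/535 ratio = depolarization.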

[20] = qHTS for activators of dead-cell proteases activity screened against the NCATS CANVASS Library (AID 1347392)
In short: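 HepG2 cells, 2000/well, attached 18 h at 37C, then exposed to compounds (11-point qHTS) for 5 h. Dead-cell protease release read as luminescence from cell-impermeant AAF-aminoluciferin substrate after 15 min at room temperature.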

[21] = qHTS for inhibitors of ER calcium dysfunction: SERCaMP assay screened against the NCATS CANVASS Library (AID 1347393)
In short: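 SH-SY5Y GLuc-SERCaMP, 1000 cells/well, 4 h attach; cpd 16 h, 37C/5% CO2; thapsigargin (added as 6x 600 nM) 4 h; coelenterazine; luminescence. Reduced reporter release = ER Ca stabilization.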

[22] = qHTS for inhibitors of Wild type Zika virus screened against the NCATS CANVASS Library (AID 1347396)
In short: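 Vero 766 (African green monkey) cells, 1000 per well, attached overnight, then compounds were added in an 11-point series before wild-type Zika virus infection. After 72 h at 37C, cell viability was read as CellTiter Glo luminescence.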

[23] = Redox Reaction Profiling qHTS: Assay Interference Panel against the NCATS CANVASS Library (AID 1347401)
In short: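 Compounds in 11-point series incubated with 5 uM resazurin and 200 uM DTT in 50 mM HEPES pH 7.3, 50 mM NaCl. Resorufin fluorescence (Ex 525/Em 598) read before and after 15 min in the dark.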

[24] = qHTS for inhibitors of Rabies Virus screened against the NCATS CANVASS Library (AID 1347402; calls by dose curve)
[25] = Primary qHTS for small molecule stabilizers of the endoplasmic reticulum resident proteome: Secreted ER Calcium Modulated Protein (SERCaMP) assay (AID 1508630)
In short: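 GLuc-SERCaMP-expressing SH-SY5Y cells, pretreated 16 h with compound, are challenged with thapsigargin to empty ER calcium stores; after 4 h, coelenterazine is added directly to the medium and luminescence is imaged.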

Measured: Potency

COc1ccc2c3c([nH]c2c1)C(C)=NCC3
active: [9] 16.6 µM | [14] 13.3 µM | [18] 18.6 µM | [21] 27.2 µM
inactive: all other assays above
